# Screens from PubChem.
# 3T3 cytotox = NIH 3T3 cell cytotoxicity. NIH 3T3 viability, CellTiter-Glo ATP luminescence, 48-72 h. Potency, µM (titrated, usually from 96.7 µM), for inactives: top-dose activity change, negative = cytotoxicity, usual class: inhibitors. 94,000 compounds, 4.3% hits. AID 1345082; note: nearly all actives have a fitted effect of over 55% in size
#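 Cytotoxicity was measured by CellTiter-Glo ATP luminescence after 48 or 72 h compound exposure at 37 °C. Mouse NIH 3T3 fibroblasts were seeded at 400 cells/well and dosed by 23 nL pin transfer.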
# FLuc inh = Photinus pyralis luciferase inhibition; AID 1347043; Potency, µM (highest dose often 115 µM), usual class: inhibitors; 76,000 compounds, 2.5% hits; purified P. pyralis luciferase, luminescence, biochemical; note: nearly all actives have a fitted effect of over 65% in size
#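 FLuc 10nM, D-luciferin 10uM, ATP 10uM, Mg acetate 10mM, Tris acetate pH 7.5, Tween/BSA; cpd qHTS; enzyme added last; CCD luminescence.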
# HEK293 tox = cytotoxic compounds in HEK 293 cells. Potency, µM (series often up to 115 µM), inactives show top-dose activity change, negative = cytotoxicity, most hits filed as inhibitors. HEK 293 viability, ATP luminescence (CellTiter-Glo), 48-72 h. AID 1345083. 94,000 compounds, 6.6% hits; note: nearly all actives have a fitted effect of over 60% in size
#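 qHTS cytotoxicity; HEK 293, 250 cells/well; compound pinned; 48 or 72 hr, 37 degree Celsius, 5% CO2, 95% humidity; CellTiter-Glo, 10 min RT; luminescence (ATP).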
# NPR1 antag = antagonists of human natriuretic peptide receptor Npr1; P16066; HEK293 hNpr1 GloSensor cGMP, ANP-stimulated luminescence; Potency, µM (top dose mostly 46.3 µM), for the others: top-dose activity change, negative = inhibition, most hits filed as inhibitors; AID 1347048; 76,000 compounds, 1.6% hits; calls by dose curve; note: nearly all actives have a fitted effect of over 60% in size
#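 Compound pre-incubated 30 min at room temperature on GloSensor-loaded HEK293 cells stably carrying hNpr1 and the pGS-40F cGMP biosensor. Stimulation uses hNppA at 0.1 nM final; luminescence is taken at baseline and 20 min post-agonist.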
# * = called active by the depositor; i = inactive; ? = inconclusive; . = not tested or not shown; ! = not active in a repeat; [ ] = another dose, or the depositor's remark. The list is not random: actives were taken first. Their share in the collection is about 11%. Unless noted, calls come from the whole dose curve; as a rule, active = well fitted curve in the direction sought with a large enough effect; inconclusive = small, poorly fitted or top-dose-only effect, or another doubt; inactive = no such curve, though single readings can be large; an effect the other way counts as inactive or inconclusive. % is set by controls: 0 for no effect and ±100 for the full control effect; potency is the fitted concentration of half-maximal effect.
SMILES,3T3 cytotox,FLuc inh,HEK293 tox,NPR1 antag
CCN1c2cc(C(=O)Nc3ccc(Cl)c(Cl)c3)ccc2C(=O)N2CCCCCC21 (stereo not drawn),45µM*,i,?,-2%
OC1(c2nc(Nc3cccc(C(F)(F)F)c3)n[nH]2)CCOCC1,?,i,-24%[172 µM],-6%[70.6 µM]
Cc1ccc(-c2cc(C(=O)N3CCC(c4nc(C5CCOCC5)no4)C3)c3ccccc3n2)cc1C (stereo not drawn),?,0.32µM*,11µM*,?
O=C(CC1CCCCC1)Nc1cccc(-c2nnc3n2CCCC3)c1,-5%,i,-2%,-10%
Cc1ccc(-n2cc(CN3CCN(C)C(CCO)C3)cn2)cc1 (stereo not drawn),-8%,i,-28%,-6%
Cc1noc(C)c1CN1CCc2nc(C(=O)NCc3ccccc3)oc2CC1,-34%[138 µM],i,?,-14%[70.6 µM]
COc1ccc(F)cc1-c1ccc(CN2CCC(NC(=O)Nc3ccccc3)C2)cc1 (stereo not drawn),13µM*,.,20µM*,.
COCCN1C(=O)CCc2cc(NC(=O)c3ccc4c(c3)OCO4)ccc21,-7%,40µM*,?,2%
Cc1cccc(OCCc2noc(C3CNC3)n2)c1,28µM*,i,28µM*,?
Cn1ncc2c(C(=O)NCCc3ccccc3F)cc(-c3ccsc3)nc21,-10%,.,-3%,.
CC(=O)Nc1ccc(CN2CCC3(CC2)CC(=O)c2ccccc2O3)cc1,?,i,-15%,0%
Cn1ccc2c(C(=O)NCc3cccnc3)nc(-c3ccncc3)cc21,?,?,?,2%[70.6 µM]
COCCNC(=O)C(C)(C)Oc1nn(Cc2cccc(Cl)c2)c2ccccc12,?,i,79µM*,-27%[70.6 µM]
COC(=O)[C@@H]1Cc2c([nH]c3ccccc23)[C@H]2C[C@@H](NCCCn3ccnc3)C[C@@H](c3cccc(Cl)c3)N21,18µM*,i,28µM*,-12%
COCCNC(=O)[C@@H]1C[C@@H](c2ccc(F)cc2)N([S+](=O)([O-])c2ccccc2)C1,?,i,-6%[172 µM],1%[70.6 µM]
COc1cccc(NC(=O)c2ccc3c(c2)NC(C)(COCCN(C)C)CO3)c1 (stereo not drawn),?,?,?,-1%[70.6 µM]
COc1ccc([C@H]2C[C@@H](O)[C@@H](O)[C@@H]2NCc2ccc(Cl)cc2)cc1,?,i,100µM*,-21%[70.6 µM]
Cc1cccc(-c2noc([C@@H]3Cc4nc[nH]c4CN3)n2)c1,-27%[230 µM],50µM*,-4%[230 µM],-2%[70.6 µM]
C=CCn1cc2c3c(cccc31)[C@H](CC(C)C)N[C@H](C(=O)NCc1ccccc1)C2,?,i,?,-17%[70.6 µM]
CC(=O)NC1(C)CCCN(Cc2cccc(-c3cccc(F)c3)c2)C1 (stereo not drawn),?,i,?,-1%[70.6 µM]
CCn1cc(S(=O)(=O)N2CC3(CCCCC3)CC2COc2ccc(OC)cc2)cn1 (stereo not drawn),?,.,32µM*,.
COc1cccc(CC(=O)N2CCCN(c3cc(-c4ccccc4)[nH]n3)CC2)c1,?,i,35µM*,-18%
CN1C[C@H]2CN(Cc3cn(C)c4ccccc34)CCN2C1=O,-13%[138 µM],i,-20%[172 µM],0%[70.6 µM]
O=C(Nc1ccc(F)cc1)[C@@H]1C[C@@H](c2cccc(C(F)(F)F)c2)N(CC2CCOCC2)C1,25µM*,i,?,-18%
COc1ccc(OCc2cc(C(=O)NCCc3nc(C)c(C)s3)no2)c(Cl)c1,?,?,32µM*,0%
SMILES,3T3 cytotox,FLuc inh,HEK293 tox,NPR1 antag
CNC(=O)CCn1ncc2cc(OCc3ccccc3-c3ccccc3F)ccc21,79µM*,?,100µM*,-20%[70.6 µM]
Cc1ncsc1C(=O)N1CCNc2cnc(Nc3cccc(C(F)(F)F)c3)nc2C1,?,i,?,?
CC1(C)[C@H](Cc2cc(COc3ccccc3)on2)C[C@@H]1NC(=O)C1CCCC1,?,i,?,?
O=C(O)CCn1ncc2cc(OCC3CCN(C(=O)OC4CCCC4)CC3)ccc21,25µM*,?,?,1%[70.6 µM]
COc1ccc(CN(C)C(=O)C2(c3ccc(OC)cc3)CCOCC2)cc1,-10%,.,?,.
CC(=O)N1CCN(c2nc3c(s2)CC(C(=O)NCc2cccc(Cl)c2)CC3)CC1 (stereo not drawn),-31%,i,?,-10%
CC1=C(C(=O)OC(C)C)C(c2ccccc2Cl)CC(=O)N1Cc1cccc(F)c1 (stereo not drawn),?,i,32µM*,3%
O=C(CN1C(=O)C(c2ccccc2)=NC12CCCCC2)NCc1ccccc1,?,i,45µM*,0%
Cc1ccc(-c2cccc(C(=O)N3CC[C@](C)(O)[C@H](C)C3)c2)o1,-2%,i,?,-1%
CC(C)NC(=O)[C@@H]1CCCN1c1nccc(Nc2ccccc2Cl)n1,-29%,.,?,.
Cc1ccsc1C(=O)N1CCOc2ccc(CN3CCc4ccccc4C3)cc2C1,?,i,35µM*,-29%
Cc1cc(Cn2cc3c4c(cccc42)[C@H](CC(C)C)N[C@H](C(=O)NCc2ccccn2)C3)no1,?,i,32µM*,-2%
COCCn1ccc2ccc(C(=O)Nc3ccc4c(c3)C(=O)N3CCC[C@H]3C(=O)N4)cc21,?,i,?,-1%
CC1(C)C[C@H]2C[C@@H](Oc3ccccn3)[C@H](N3CCCCC3)[C@]2(O)CO1,-8%[46.1 µM],.,?,.
O=C(NC1CC1)c1cc2n(n1)CC(c1ccc3c(c1)OCO3)OC2 (stereo not drawn),?,i,-28%,-2%
CS(=O)(=O)N1Cc2ccccc2CC2(CCN(Cc3ccccn3)C2)C1 (stereo not drawn),-5%,.,-7%,.
COc1ccc(CNC(=O)c2cc3c(n2C)CCN(Cc2ccccc2)C3)cc1OC,-27%,i,40µM*,?
OCC1(CN2CCCC2)CCN(Cc2ccc3ccccc3c2)CC1,40µM*,i,40µM*,3%
Cc1nn(Cc2ccccc2)c(C)c1[C@@H]1C=C[C@@H](NC(=O)C2CCCCC2)C1,?,i,?,-16%[70.6 µM]
COc1cc(OC)c(CNC(=O)c2c(C)noc2-c2ccc(OC(F)(F)F)cc2)c(OC)c1,?,i,40µM*,-13%
CCn1ncc(NC(=O)Cn2ncc3cc(-c4ccc(C(=O)N(C)C)cc4)ccc32)n1,-21%,6.3µM*,45µM*,-12%
O=C(c1ccoc1)N1CCC2(CC1)NC(=O)N(c1ccccc1Cl)N2,?,i,?,0%
O=C1[C@@H]2C[C@@H](CN2Cc2ccc(Cl)cc2)Oc2ccccc2N1CC1CC1,89µM*,i,89µM*,-30%[70.6 µM]
CCOc1ccc(NC(=O)Cn2c(N3CCc4ccccc4C3)nc(C)cc2=O)cc1,32µM*,i,40µM*,-12%
CSCCC(=O)NC1CC(=O)N(Cc2cccc(F)c2)C1 (stereo not drawn),-11%,i,-2%,5%
